From PubChem
AMA1 RON2 block – qHTS for Inhibitors of AMA1-RON; Towards Development of Antimalarial Drug Lead: Primary Screen | AlphaScreen AMA1-biotinylated RON2 peptide binding | Potency, µM (series often up to 58.2 µM), without a hit: at the top dose activity change, negative = inhibition, hits mostly inhibitors | AID 720542, 2013 | Plasmodium falciparum AMA1 (3D7) - RON2 peptide interaction | 360,000 tested, 0.2% active;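 further: 0% = vehicle wells and -100% = peptide control; nearly all actives have a fitted effect of over 45% in size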
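AMA1 (3D7) with his tag at 25 nM final met compounds first, then biotinylated RON2 peptide at 25 nM; detection used donor plus acceptor beads, 10 µg/mL apiece, read by AlphaScreen after 30 min at room temperature.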
AmpC inh detg – qHTS Inhibitors of AmpC Beta-Lactamase (assay with detergent); P00811; AmpC hydrolysis of nitrocefin, absorbance 480 nm, 0.01% Triton; Potency, µM (top dose mostly 114 µM), for inactives: top-dose activity change, negative = inhibition, hits mostly inhibitors; 370,000 tested, 0.041% active; AID 485294, 2010;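 further: 0% = no-compound wells and -100% = no-enzyme wells; nearly all actives have a fitted effect of over 25% in size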
Target sequence (P00811 whole entry, looked up): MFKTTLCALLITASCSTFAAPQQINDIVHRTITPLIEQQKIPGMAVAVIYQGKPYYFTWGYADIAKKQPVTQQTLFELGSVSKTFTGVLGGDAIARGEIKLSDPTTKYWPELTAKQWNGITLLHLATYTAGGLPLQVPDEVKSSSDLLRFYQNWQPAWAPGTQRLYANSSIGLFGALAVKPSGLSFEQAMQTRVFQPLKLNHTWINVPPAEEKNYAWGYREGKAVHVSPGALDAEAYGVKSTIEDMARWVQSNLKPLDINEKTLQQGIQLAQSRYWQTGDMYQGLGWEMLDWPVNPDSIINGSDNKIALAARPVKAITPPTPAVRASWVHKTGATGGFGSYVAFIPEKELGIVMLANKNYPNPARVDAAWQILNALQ
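AmpC (5.3 nM in the dispensed reagent) in 20 mM phosphate pH 7.0 with 0.01% (detergent screen) or 0.0001% Triton X-100 was preincubated with compounds for 15 min at room temperature. Nitrocefin was then added from an 800 uM solution, and hydrolysis was followed at 480 nm.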
RE007 growth inh – qHTS Assay for Inhibitors of the HIV-1 protein Vpr; S. pombe RE007 Vpr strain, BacTiter-Glo ATP luminescence, 24 h; Potency, µM (top dose mostly 92.2 µM), inactives show at the top dose activity change, negative = less growth, actives largely listed as inhibitors; AID 651644, 2012; 360,000 tested, 0.21% active; active means well fitted falling curve with a large enough effect; inconclusive means small, poorly fitted or top-dose-only effect; inactive means no such curve, though single readings can be large or run the other way; further: nearly all actives have a fitted effect of over 50% in size
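Fission yeast strain RE007, carrying one chromosomally integrated HIV-1 vpr copy, was seeded at OD 0.01 in PMG+AL medium with 23 nL pinned compound. After 24 h at 30 °C and 99% humidity, viability was read by BacTiter-Glo luminescence.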
Sm TGR block – qHTS Assay for the Inhibitors of Schistosoma Mansoni Peroxiredoxins | Schistosoma mansoni thioredoxin glutathione reductase (TGR), Q962Y6 | purified TGR, DTNB reduction, TNB absorbance 405 nm | Potency, µM (highest dose often 114 µM), inactives show at the top dose activity change, negative = inhibition, usual class: inhibitors | 360,000 tested, 3% active | AID 485364, 2010; further: nearly all actives have a fitted effect of over 60% in size
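First, TGR (20 nM dispensed) and NADPH were mixed with compound. Second, a 15 min room-temperature incubation followed. Third, further NADPH and then DTNB were added to start the reaction. Finally, TNB absorbance was monitored kinetically.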
AmpC no deterg – qHTS Inhibitors of AmpC Beta-Lactamase (assay without detergent); AmpC nitrocefin hydrolysis, absorbance 480 nm, 0.0001% Triton; Potency, µM (titrated, usually from 57.1 µM), for inactives: at the highest dose activity change, negative = inhibition, hits mostly inhibitors; 330,000 tested, 0.52% active; AID 485341, 2010; P00811;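 further: plate controls were no compound for no effect and no enzyme for full effect; nearly all actives have a fitted effect of over 20% in size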
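20 mM phosphate pH 7.0 + 0.01% (detergent screen) or 0.0001% Triton X-100; 5.3 nM AmpC reagent; cpd preinc 15 min RT; nitrocefin (800 uM stock) to start; A480 q20 s × 4 min; Activity was normalised to no-enzyme and no-compound control wells.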
The depositor's hits bear a star; i = inactive; ? = inconclusive; nt = no result shown. Only some compounds are listed: those with a hit (about 3.2% of all), similar ones and a draw of the others. Unless noted, the call rests on the fitted dose curve; in most records, active means well fitted curve in the direction sought with a large enough effect; inconclusive means small, poorly fitted or top-dose-only effect, or another doubt; inactive means no such curve, though single readings can be large; an effect the other way counts as inactive or inconclusive. Unless noted, on the % scale 0 is the no-effect control and ±100 the full control effect; potency means the concentration at half of the fitted maximal effect.

SMILES	AMA1 RON2 block	AmpC inh detg	RE007 growth inh	Sm TGR block	AmpC no deterg
Cc1ccccc1-c1nc(SCC(=O)NCc2ccc(F)cc2)c2c(=O)n(C)c(=O)n(C)c2n1	nt	-6.3%	nt	-27.0%	nt
O=C(/C=C/c1ccc(O)c(O)c1)c1ccccc1O	-15.9%	-2.6%	?	?	-32.6%
COc1ccc(C(=O)CSc2ccc(-c3ccccc3)nn2)cc1	-11.9%	?	-14.9%	-7.2%	-22.2%
O=C(Nc1ccccc1)c1sc2cc(C(F)(F)F)cnc2c1-c1cccs1	2.1%	1.0%	-9.6%	-12.0%	4.47µM*
CC(C)/C=C1\CC/C(=C\c2cccnc2)C1=O	10.6%	?	-11.0%	25.1µM*	-9.4%
CCOC(=O)CC(NS(=O)(=O)c1ccc2[nH]c3c(c2c1)CCCC3)c1ccccc1Cl (stereo not given)	nt	-5.6%	nt	5.2%	nt
COC(=O)Nc1c(-c2ccccc2)nc2ccccn12	3.2%	?	-4.7%	-0.6%	-14.0%
CCn1c(=O)cc(OCC(=O)Nc2nc(C)cs2)c2ccccc21	-4.6%	-18.3%	-1.5%	3.0%	50.1µM*
Cc1ccc(CNC(=O)Cn2c(=O)oc3ccccc32)o1	23.6%	-6.8%	3.1%	28.2µM*	-8.3%
C1CN(CC2CCN(c3nc4nonc4nc3N3CCSCC3)CC2)CCO1	14.7%	1.2%	3.6%	28.2µM*	-2.7%
N#Cc1ccccc1NC(=O)COC(=O)c1cccs1	6.6%	nt	-9.7%	nt	-20.2%
COc1ccc(NC(=O)CN(Cc2ccccc2)S(=O)(=O)c2ccc3nc(C)sc3c2)cc1	nt	0.6%	nt	-11.3%	nt
Cc1cccc(-n2c(SCC(=O)c3ccccc3)nnc2-c2ccc(Br)cc2)c1	nt	8.9%	nt	6.6%	nt
CC(Oc1ccccc1)C(=O)NC1C(=O)N2C1SC(C)(C)C2C(=O)O (stereo not given)	0.0%	35.5µM*	9.3%	nt	?
O=C(C=Cc1cccc(O)c1)c1ccccc1O	20.9%	nt	25.1µM*	nt	nt
COc1cccc(NC(=O)c2nnn(Cc3cccc(C(F)(F)F)c3)c2N)c1	nt	21.6%	nt	9.8%	nt
COc1ccccc1-c1nc(S(=O)(=O)c2ccc(Cl)cc2)c(N2CCCCCC2)o1	nt	15.7%	nt	?	nt
COc1ccccc1NC1=C(Cl)C(=O)N(c2ccccc2)C1=O	-16.9%	-5.2%	nt	-6.1%	-12.7%
Cc1ccc(Cl)cc1-n1c(CCC(=O)O)ccc1-c1cccs1	nt	1.1%	nt	39.8µM*	nt
Cc1cc(N)ccc1N1CCCC1	15.8µM*	-3.0%	-9.8%	5.01µM*	15.8%
O=[N+]([O-])c1ccc(C2Nc3cccc4cccc(c34)N2)cc1	?	?	-3.6%	20µM*	-16.4%
NN/C(=C\[N+](=O)[O-])Nc1ccc(Cl)cc1	12.9%	1.0%	-29.4%	2.82µM*	-51.9%
O=C(/C=C/c1ccco1)NCCc1ccccc1	-2.0%	6.1%	0.4%	7.94µM*	-19.0%
CCCc1cc(=O)[nH]c(SCC(=O)Nc2nc(-c3ccccc3)cs2)n1	6.7%	1.8%	0.4%	-3.7%	12.6µM*
Cc1ccc(C)c(CSc2nc3ccncc3n2CC(=O)Nc2ccc(C)c(C)c2)c1	nt	?	nt	-11.7%	?
SMILES	AMA1 RON2 block	AmpC inh detg	RE007 growth inh	Sm TGR block	AmpC no deterg
CCCn1c(N/N=C\C=C\c2ccccc2)nc2c1c(=O)[nH]c(=O)n2C	61.0%	?	8.1%	?	-29.1%
Cc1cccc(NC(=O)c2cc(S(=O)(=O)N3CCc4ccccc43)cn2C)c1	16.6%	-12.1%	6.7%	4.1%	-31.3%
Cc1oc(-c2ccccc2F)nc1CS(=O)CC(=O)NC1CCCCC1 (stereo not given)	2.0%	?	-8.0%	31.6µM*	50.2%
O=C(NC1CCCCCC1)c1ccc(CS(=O)(=O)Cc2ccccc2F)o1	1.3%	-0.4%	-4.1%	22.4µM*	-1.9%
CN(C)C(=O)CN(c1ccc(F)c(Cl)c1)S(C)(=O)=O	3.8%	-2.4%	-3.6%	?	-3.9%
CCOc1cc2[nH]c(=S)n(CCCN(CC)CC)c(=O)c2cc1OCC	2.2%	0.4%	-14.7%	6.31µM*	1.4%
